In PubChem BioAssay (NCATS):
Inconclusive results are not listed. The source made the active and inactive calls. Unless noted, calls follow the shape of the dose curve; as a rule, active = well fitted curve in either direction with a large enough effect (not every such curve was filed as active); inconclusive = small, poorly fitted or top-dose-only effect, or another doubt; inactive = flat fitted curve, though single readings scatter.

Columns and labels:
[1] = AP1 Signaling Pathway (AID 357); conditions: ME-180 AP-1-bla reporter, EGF-induced, beta-lactamase ratio, 5 h;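 also: ME-180 reporter cells stimulated with EGF at its EC50 level; % is scaled to controls: 0 for no effect and ±100 for the full control effect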
How it was run: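 Read-out was the 460nm/530nm emission ratio (excitation 405nm) after CCF4 loading for 2.5 hours at room temperature. Cells carried an AP-1-driven beta-lactamase reporter, were stimulated with EC50 EGF plus compound for 5 hours, and AC50 values came from titrations.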

[2] = NFAT Signaling Pathway (AID 444); conditions: Jurkat NFAT-bla M1, carbachol, beta-lactamase ratio, 5 h;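 also: carbachol stimulus at about its EC50 of 1 µM final; % is scaled to controls: 0 for no effect and ±100 for the full control effect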
How it was run: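 Read-out: CCF4 FRET ratio (460 nm/530 nm) after 1 h RT dye loading, used for %activity and AC50 from titration series. Cells: Jurkat NFAT-β-lactamase/M1 line, treated with compound plus 1 uM carbachol for 5 h, 37 °C.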

[3] = Stat Signaling Pathway (AID 446); conditions: ME-180 (cervical carcinoma) SIE beta-lactamase reporter, IL-6 stimulated, 5 h;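 also: ME-180 cervical cancer cells given 40 pM IL-6 alongside compound; SIE-controlled beta-lactamase reporter measured as 460/530 nm FRET emission ratio; % is scaled to controls: 0 for no effect and ±100 for the full control effect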
How it was run: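 IL-6/STAT signaling read in ME-180 cells via an SIE beta-lactamase reporter. Stimulus was 40 pM IL-6 (its AC50) for 5 hrs, so both activation and inhibition register.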

[4] = target: Glucocorticoid receptor (Homo sapiens) (UniProt P04150); test: GR-GFP Redistribution (AID 450;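 active = compounds whose dose series gives a full or clear partial fitted curve of increased nuclear translocation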; also: potency is read from the fitted curve at half-maximal effect); conditions: U2OS GR-GFP nuclear translocation, laser cytometry, 2 h
[5] = target: Glucocorticoid receptor (Homo sapiens) (UniProt P04150); test: GR-EFC Redistribution (AID 451; calls by dose curve; also: potency is read from the fitted curve at half-maximal effect); conditions: CHO-K1 GR-EFC translocation, beta-gal luminescence, 2 h
How it was run: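 Translocation of GR-ED fusion to nuclear EA restores b-gal, read by luminescence after 1 h room-temperature detection. Engineered CHO-K1 biosensor cells, 1,000/well, exposed 2 h at 37 C to titrations up to 46 uM final.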

[6] = target: Mitogen-activated protein kinase 10 (Mus musculus) (UniProt Q61831); test: JNK3 AlphaScreen Assay (AID 530); conditions: JNK3 lysate, c-Jun phosphorylation; series mostly up to 25.6 µM;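 also: kinase came from lysate of stimulated human HepG2 cells; signal reports phosphorylation of biotinylated GST-cJun 1-79 at Ser73 with 10 µM ATP; % is scaled to controls: 0 for no effect and ±100 for the full control effect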
How it was run: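 Room-temperature AlphaScreen kinase assay; pre-activated HepG2 lysate as JNK3 source, biotin-GST-cJun(1-79) substrate, 10 uM ATP, compound 15 min preincubation.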

[7] = target: Cytochrome P450 1A2 (Homo sapiens) (UniProt P05177); test: p450-cyp1a2 (AID 410; calls by dose curve; also: potency is read from the fitted curve at half-maximal effect;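 as to activity change, negative = inhibition: -100% = full effect of reference inhibitor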); conditions: recombinant CYP1A2, luciferin-ME demethylation, luminescence; series mostly up to 25.6 µM
How it was run: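 Inhibition was calculated relative to 57 uM furafylline (full inhibition). The reaction used human CYP1A2 at 20nM with Luciferin-ME at its Km, 100uM, driven by an NADPH-regenerating system for 60 min at room temperature.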

[8] = Cell Viability - Jurkat (AID 426;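 active = dose-dependent loss of cell ATP signal giving a full or clear fitted curve, ranked by lower potency value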;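 also: potency is read from the fitted curve at half-maximal effect; cells exposed to compound for 40 hours at 37 °C before ATP read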); conditions: qHTS
How it was run: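 Seed 5000 Jurkat E6-1 cells/well; add compound; incubate 40 hr at 37 °C; add CellTiter-Glo; wait 20 min at room temperature; read luminescence. Fit concentration-response with Hill equation for AC50.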

[9] = Cell Viability - Hek293 (AID 427;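 active = compounds whose dose-response curve shows a full or clear partial loss of cell viability, called from curve shape rather than a numeric limit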;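 also: potency is read from the fitted curve at half-maximal effect; cells exposed to compound for 40 hours at 37 °C before reading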); conditions: qHTS
How it was run: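 AC50 values derive from Hill-modelled concentration-response of ATP-based luminescence, normalized between DMSO-only and 100 uM tamoxifen controls. Cells were exposed in complete culture medium for 40 hr at 37 °C before detection.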

[10] = Cell Viability - HepG2 (AID 433; calls by dose curve;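 also: potency is read from the fitted curve at half-maximal effect; cells exposed to compound for 40 hours; potency for ATP loss meaning cytotoxicity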); conditions: qHTS
How it was run: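 ATP luminescence (CellTiter-Glo) after 40 h compound exposure, 37 °C, HepG2, 1500 cells/well, complete medium. Normalized: DMSO = basal, 100 uM tamoxifen = 100% inhibition. AC50 via standard Hill equation.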

[11] = Cell Viability - SK-N-SH (AID 435; calls by dose curve; also: potency is read from the fitted curve at half-maximal effect); conditions: SK-N-SH neuroblastoma cell viability qHTS
How it was run: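 CellTiter-Glo ATP luminescence, 20 min RT read; cells pre-plated 5 hr, compound 40 hr at 37 °C, 1500 cells/well, complete medium. Normalized DMSO = 0, 100 uM tamoxifen = 100% inhibition; Hill-fit AC50.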

[12] = Cell Viability - N2a (AID 540; active = well fitted curve in the direction sought with a large enough effect; an effect the other way counts as inactive or inconclusive; also: nearly all actives have a fitted effect of over 45% in size; also: potency is read from the fitted curve at half-maximal effect;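 as to activity change, negative = cytotoxicity: plate controls were DMSO alone for no effect and tamoxifen control for full effect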); conditions: N2a mouse neuroblastoma cell viability; activity change, negative = cytotoxicity: at 92.2 µM (top of the series)
How it was run: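 First, 1500 N2a cells per well incubate 5 hr at 37 °C; next, compounds are added and incubated 40 hr at 37 °C; finally CellTiter-Glo is added and luminescence read after 20 min, with AC50 derived by Hill modeling.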

[13] = Cell Viability - NIH 3T3 (AID 541; active = well fitted curve in the direction sought with a large enough effect; an effect the other way counts as inactive or inconclusive;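 also: cells exposed to compound for 40 hours; nearly all actives have a fitted effect of over 25% in size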; also: potency is read from the fitted curve at half-maximal effect;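 as to activity change, negative = cytotoxicity: plate controls were DMSO alone for no effect and tamoxifen positive control for full effect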); conditions: NIH 3T3 cell viability, qHTS; activity change, negative = cytotoxicity: at 92.2 µM (top of the series)
How it was run: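 AC50 values reflect concentration-dependent loss of intracellular ATP in NIH 3T3 cells after 40 hr treatment in complete culture medium, quantified by luciferase-based luminescence.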

[14] = Cell Viability - HUV-EC-C (AID 542; active = well fitted curve in the direction sought with a large enough effect; an effect the other way counts as inactive or inconclusive;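 also: cells exposed to compound for 40 hours; nearly all actives have a fitted effect of over 35% in size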; also: potency is read from the fitted curve at half-maximal effect); conditions: HUV-EC-C endothelial cell viability, qHTS; series mostly up to 92.2 µM
How it was run: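 Decrease in cellular ATP, quantified by luciferase luminescence, reflects toxicity in normal human vascular endothelial HUV-EC-C cells given compound for 40 hr in complete culture medium. Values are AC50s from concentration-response curves.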

[15] = Cell Viability - H-4-II-E (AID 543; active = well fitted curve in the direction sought with a large enough effect; an effect the other way counts as inactive or inconclusive;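 also: cells exposed to compound for 40 hours; nearly all actives have a fitted effect of over 35% in size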; also: potency is read from the fitted curve at half-maximal effect); conditions: H-4-II-E rat hepatoma viability; series mostly up to 92.2 µM
How it was run: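 Here, cytotoxicity is measured in the rat hepatoma line H-4-II-E as loss of intracellular ATP after 40 hr compound treatment, detected by luciferase luminescence.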

[16] = Cell Viability - Renal Proximal Tubule (AID 545; active = well fitted curve in the direction sought with a large enough effect; an effect the other way counts as inactive or inconclusive;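 also: cells exposed to compound for 40 hours; nearly all actives have a fitted effect of over 40% in size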; also: potency is read from the fitted curve at half-maximal effect;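 as to activity change, negative = cytotoxicity: 0% = DMSO only and -100% = 100 µM tamoxifen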); conditions: renal proximal tubule cells viability, primary cells of rat origin; activity change, negative = cytotoxicity: at 91.7 µM (top of the series)
How it was run: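 Rat kidney proximal tubule cells, freshly isolated; 1000 cells/well, 5 hr settle, compound 40 hr 37 °C. CellTiter-Glo 20 min RT, luminescence read. AC50 by standard Hill fit.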

[17] = Cell Viability - Mesenchymal (AID 546; active = well fitted curve in the direction sought with a large enough effect; an effect the other way counts as inactive or inconclusive;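 also: cells exposed to compound for 40 hours before reading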; also: potency is read from the fitted curve at half-maximal effect;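 as to activity change, negative = cytotoxicity: 0% = DMSO only and -100% = 100 µM tamoxifen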); conditions: mesenchymal cells viability, qHTS; activity change, negative = cytotoxicity: at 91.7 µM (top of the series)
How it was run: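 AC50 values reflect the drop in intracellular ATP in a human kidney mesenchymal line derived from normal glomeruli. Treatment lasts 40 hr at 37 °C in complete medium, and the signal comes from CellTiter-Glo luminescence.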

[18] = Cell Viability - BJ (AID 421; calls by dose curve;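 also: potency is read from the fitted curve at half-maximal effect; cells exposed to compound for 40 hours at 37 °C before readout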); conditions: BJ fibroblast viability, qHTS
How it was run: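 Quantitative HTS: ATP depletion in BJ cells after 40 hr compound exposure in complete culture medium, detected with CellTiter-Glo; AC50 from standard Hill fits.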

[19] = Cell Viability - SH-SY5Y (AID 544; active = well fitted curve in the direction sought with a large enough effect; an effect the other way counts as inactive or inconclusive;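 also: cells exposed to compound for 40 hours; nearly all actives have a fitted effect of over 55% in size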; also: potency is read from the fitted curve at half-maximal effect;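 as to viability change, negative = cytotoxic: 0% = DMSO alone and -100% = 100 µM tamoxifen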); conditions: SH-SY5Y neuroblastoma cell viability; viability change, negative = cytotoxic: at 92.2 µM (top of the series)
How it was run: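 Cytotoxicity is scored as a concentration-dependent fall in intracellular ATP in human SH-SY5Y cells treated 40 hr in complete culture medium. Potency is expressed as AC50 from a Hill equation fit.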

Glucocorticoid receptor (Homo sapiens), sequence (P04150 whole entry, looked up, the tested form may be a part): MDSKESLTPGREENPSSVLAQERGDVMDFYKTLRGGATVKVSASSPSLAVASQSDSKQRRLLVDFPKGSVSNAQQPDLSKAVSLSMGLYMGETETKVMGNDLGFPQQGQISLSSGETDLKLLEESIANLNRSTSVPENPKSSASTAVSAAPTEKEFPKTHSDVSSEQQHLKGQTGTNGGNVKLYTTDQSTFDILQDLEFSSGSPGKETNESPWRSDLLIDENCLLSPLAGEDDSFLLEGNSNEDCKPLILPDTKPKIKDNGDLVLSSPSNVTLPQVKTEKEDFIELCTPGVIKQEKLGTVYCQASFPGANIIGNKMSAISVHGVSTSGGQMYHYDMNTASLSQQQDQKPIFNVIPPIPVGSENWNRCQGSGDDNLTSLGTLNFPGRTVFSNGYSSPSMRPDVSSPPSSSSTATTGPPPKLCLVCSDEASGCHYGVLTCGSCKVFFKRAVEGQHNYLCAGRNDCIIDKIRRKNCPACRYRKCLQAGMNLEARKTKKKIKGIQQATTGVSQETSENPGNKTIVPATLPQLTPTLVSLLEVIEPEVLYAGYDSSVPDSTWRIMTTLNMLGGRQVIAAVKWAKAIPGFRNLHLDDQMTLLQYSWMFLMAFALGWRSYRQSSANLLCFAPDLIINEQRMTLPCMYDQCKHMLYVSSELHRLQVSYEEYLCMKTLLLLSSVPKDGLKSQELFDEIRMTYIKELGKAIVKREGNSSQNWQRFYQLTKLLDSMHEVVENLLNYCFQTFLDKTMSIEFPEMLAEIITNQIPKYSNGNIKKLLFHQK
Cytochrome P450 1A2 (Homo sapiens), sequence (P05177 whole entry, looked up): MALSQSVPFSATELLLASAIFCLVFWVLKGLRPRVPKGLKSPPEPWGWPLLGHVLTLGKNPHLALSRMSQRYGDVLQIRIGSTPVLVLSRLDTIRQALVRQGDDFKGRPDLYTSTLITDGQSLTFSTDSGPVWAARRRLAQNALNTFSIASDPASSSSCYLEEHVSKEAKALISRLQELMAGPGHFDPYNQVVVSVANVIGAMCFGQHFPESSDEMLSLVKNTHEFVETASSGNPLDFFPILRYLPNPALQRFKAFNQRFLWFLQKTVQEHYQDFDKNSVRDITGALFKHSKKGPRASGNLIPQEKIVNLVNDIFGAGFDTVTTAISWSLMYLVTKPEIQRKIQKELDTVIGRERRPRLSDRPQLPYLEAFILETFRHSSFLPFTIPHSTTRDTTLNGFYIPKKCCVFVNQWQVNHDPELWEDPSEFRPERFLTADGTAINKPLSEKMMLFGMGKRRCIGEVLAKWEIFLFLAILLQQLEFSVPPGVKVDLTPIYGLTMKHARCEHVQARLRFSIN

CCn1cc(C(=O)O)c(=O)c2cnc(N3CCCC3)nc21
inactive: activity change, negative = inhibition ([1]; at 17.2 µM (top of the series)) 5.94% | activity change, negative = inhibition ([2]; at 17.2 µM (top of the series)) 5.83% | activity, negative = inhibition ([3]; at 17.2 µM (top of the series)) 2.28% | Potency [4] > 20.6 µM | Potency [5] > 20.6 µM | outcome [6]

CCN1CCC[C@H]1CNC(=O)c1c(OC)ccc(Br)c1OC
inactive: activity change, negative = inhibition ([1]; at 17.2 µM (top of the series)) -5.77% | Potency [7] | activity change, negative = inhibition ([2]; at 17.2 µM (top of the series)) -26.9% | activity, negative = inhibition ([3]; at 17.2 µM (top of the series)) 14.1% | outcome [6]

CCC(C(=O)OCCN(CC)CC)c1ccccc1 (configuration not stated)
inactive: activity change, negative = inhibition ([1]; at 17.2 µM (top of the series)) 1.42% | activity, negative = inhibition ([3]; at 17.2 µM (top of the series)) 2.13% | Potency [4] > 20.6 µM
active: activity change, negative = inhibition ([2]; at 17.2 µM (top of the series)) -83.4%

CCCC1O[C@@H]2C[C@H]3[C@@H]4CCC5=CC(=O)C=C[C@]5(C)[C@H]4[C@@H](O)C[C@]3(C)[C@]2(C(=O)CO)O1 (some centres not stated)
inactive: activity change, negative = inhibition ([1]; at 17.2 µM (top of the series)) 2.92% | activity change, negative = inhibition ([2]; at 17.2 µM (top of the series)) 23.6% | activity, negative = inhibition ([3]; at 17.2 µM (top of the series)) -3.6%

C[C@@H]1C(=O)NC2=Nc3cccc(Cl)c3CN21
inactive: activity change, negative = inhibition ([1]; at 38 µM (top of the series)) 9.37% | activity change, negative = inhibition ([2]; at 38 µM (top of the series)) -0.581% | activity, negative = inhibition ([3]; at 38 µM (top of the series)) -15.9% | Potency [4] > 46 µM | Potency [5] > 46 µM

CC(=O)OCC(=O)[C@@]12OC(C)(C)O[C@@H]1C[C@H]1[C@@H]3C[C@H](F)C4=CC(=O)C=C[C@]4(C)[C@@]3(F)[C@@H](O)C[C@@]12C
inactive: activity change, negative = inhibition ([1]; at 17.2 µM (top of the series)) -9.69% | activity change, negative = inhibition ([2]; at 17.2 µM (top of the series)) 15.1% | activity, negative = inhibition ([3]; at 17.2 µM (top of the series)) -3.28%
active: Potency [4] 0.00057 µM

Oc1c(I)cc(I)c2cccnc12
inactive: Potency [4] > 20.6 µM

NC(=NCCCCCCN=C(N)/N=C(\N)Nc1ccc(Cl)cc1)/N=C(\N)Nc1ccc(Cl)cc1
active: Potency [7] 15.8 µM | Potency [8] 42.1 µM | Potency [9] 45.6 µM | Potency [10] 39.6 µM | Potency [11] 46.5 µM | Potency [12] 31.6 µM | Potency [13] 31.6 µM | Potency [14] 39.8 µM | Potency [15] 31.6 µM | activity change, negative = cytotoxicity [16] -102% | Potency [17] 31.6 µM
inactive: activity, negative = inhibition ([3]; at 17.2 µM (top of the series)) -5.46% | Potency [4] > 20.6 µM | Potency [5] > 20.6 µM | outcome [6]

c1ccc(-c2ccc(C(c3ccccc3)n3ccnc3)cc2)cc1 (configuration not stated)
inactive: activity, negative = inhibition ([3]; at 17.2 µM (top of the series)) -24.4% | Potency [4] > 20.6 µM

O=C(O)CCCCC(=O)O
inactive: Potency [18] > 92 µM | Potency [8] > 92 µM | Potency [9] > 92 µM | Potency [10] > 92 µM | Potency [11] > 92 µM | outcome [6] | Potency [12] | Potency [13] | Potency [14] | Potency [15] | Potency [19] | activity change, negative = cytotoxicity [16] 1.76% | activity change, negative = cytotoxicity [17] 3.41%

CCCCC(=O)O[C@]1(C(=O)CO)CC[C@H]2[C@@H]3CCC4=CC(=O)CC[C@]4(C)[C@H]3[C@@H](O)C[C@@]21C
active: Potency [4] 0.000459 µM
inactive: activity change, negative = inhibition ([1]; at 17.2 µM (top of the series)) 5.88% | activity, negative = inhibition ([3]; at 17.2 µM (top of the series)) -12.8%

C[C@@H](CN(C)C)CN1c2ccccc2Sc2ccccc21
active: activity change, negative = inhibition ([1]; at 17.2 µM (top of the series)) 82.2% [activator]
inactive: activity, negative = inhibition ([3]; at 17.2 µM (top of the series)) -7.27% | Potency [4] > 20.6 µM | Potency [5] > 20.6 µM | outcome [6]

CN(C)CCOc1ccccc1Cc1ccccc1
inactive: activity change, negative = inhibition ([1]; at 17.2 µM (top of the series)) 16.9% | activity, negative = inhibition ([3]; at 17.2 µM (top of the series)) -3.49%

C[C@@H]1CN(CCCn2c3ccccc3c3ccccc32)C[C@H](C)N1
inactive: outcome [6]
active: Potency [7] 0.794 µM

CC[N+](CC)(CCNC(=O)C(=O)NCC[N+](CC)(CC)Cc1ccccc1Cl)Cc1ccccc1Cl
inactive: Potency [7] | outcome [6]

O=c1ccc2ccccc2o1
inactive: Potency [18] > 92 µM | Potency [8] > 92 µM | Potency [9] > 92 µM | Potency [10] > 92 µM | Potency [11] > 92 µM | outcome [6] | Potency [12] | Potency [13] | Potency [14] | Potency [15] | Potency [19] | activity change, negative = cytotoxicity [16] -6.1% | activity change, negative = cytotoxicity [17] 4.05%

Nc1cc(Cl)c(NC2=NCCN2)c(Cl)c1
inactive: activity change, negative = inhibition ([1]; at 38 µM (top of the series)) 2.68% | activity change, negative = inhibition ([2]; at 38 µM (top of the series)) -7.69% | activity, negative = inhibition ([3]; at 38 µM (top of the series)) -3.42% | Potency [4] > 46 µM | Potency [5] > 46 µM | outcome [6]

CCCCCCC[N+](CC)(CC)CCCCc1ccc(Cl)cc1
inactive: activity, negative = inhibition ([3]; at 17.2 µM (top of the series)) -5.02% | Potency [4] > 20.6 µM | Potency [5] > 20.6 µM | outcome [6]

COc1cccc2c1C(=O)c1c(O)c3c(c(O)c1C2=O)C[C@@](O)(C(=O)CO)C[C@@H]3O[C@H]1C[C@H](N)[C@H](O)[C@H](C)O1
inactive: Potency [10] > 92 µM | Potency [4] > 20.6 µM | outcome [6]
active: Potency [18] 0.177 µM | Potency [8] 0.0218 µM | Potency [9] 0.0255 µM | Potency [11] 0.0168 µM | Potency [12] 0.398 µM | Potency [13] 0.0794 µM | Potency [15] 25.1 µM | Potency [19] 12.6 nM | Potency [16] 15.8 µM
